ELG1 genotoxic = qHTS screen for small molecules that induce genotoxicity in human embryonic kidney (HEK293T) cells expressing luciferase-tagged ELG1; HEK293T ELG1-luciferase reporter, luminescence, 16 h; Potency, µM (top dose mostly 46 µM), for inactives: at the top dose activity change, positive = activation, hits mostly activators; 330,000 compounds, 1.3% hits; AID 504466, 2011; further: % of control where 0% means no effect; nearly all actives have a fitted effect of over 60% in size
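After overnight (16 hr) compound treatment at 37 °C, ELG1-luciferase HEK293T cells were lysed with ONE-Glo; luminescence quantified 30 min later at room temperature.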
NPC1 promoter act = qHTS Assay for NPC1 Promoter Activators; AID 485313, 2010; Huh7 NPC1 promoter luciferase reporter, 24 h; 320,000 compounds, 2.4% hits; Potency, µM (titrated, usually from 9.22 µM), for inactives: at the top dose activation, most hits filed as activators; further: % of control where 0% means no effect; nearly all actives have a fitted effect of over 60% in size
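Luminescence read-out of NPC1 promoter-driven luciferase in stably transfected Huh7 cells; compounds delivered in DMSO and left 24 h at 37C, 5% CO2, qHTS titration format.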
SMN2 splice up = qHTS Assay for Enhancers of SMN2 Splice Variant Expression; AID 1458, 2008; HEK293 SMN2-luciferase splicing reporter, luminescence, 30-36 h; 210,000 compounds, 2.8% hits; Potency, µM (highest dose often 46.1 µM), for inactives: at the top dose activity change, positive = activation, most hits filed as activators; further: % of control where 0% means no effect; nearly all actives have a fitted effect of over 55% in size
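qHTS luciferase splicing reporter: luminescence rises when SMN2 exon 7 is included in transfected HEK293 cells. Compound exposure lasted 30-36 h at 37C, with 4.5 mM final sodium butyrate as control, followed by a ONE-Glo read.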
FLuc counter = qHTS profiling assay for firefly luciferase inhibitor/activator using purifed enzyme and Km concentrations of substrates (counterscreen for miR-21 project); Potency, µM (highest dose often 57.5 µM), for inactives: top-dose activity change, negative = inhibition, actives largely listed as inhibitors; 360,000 compounds, 6.9% hits; purified FLuc, Km substrates, luminescence inhibition;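 further: plate controls were vehicle for no effect and reference inhibitor for full effect; nearly all actives have a fitted effect of over 55% in size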
Target sequence (P08659 whole entry, looked up): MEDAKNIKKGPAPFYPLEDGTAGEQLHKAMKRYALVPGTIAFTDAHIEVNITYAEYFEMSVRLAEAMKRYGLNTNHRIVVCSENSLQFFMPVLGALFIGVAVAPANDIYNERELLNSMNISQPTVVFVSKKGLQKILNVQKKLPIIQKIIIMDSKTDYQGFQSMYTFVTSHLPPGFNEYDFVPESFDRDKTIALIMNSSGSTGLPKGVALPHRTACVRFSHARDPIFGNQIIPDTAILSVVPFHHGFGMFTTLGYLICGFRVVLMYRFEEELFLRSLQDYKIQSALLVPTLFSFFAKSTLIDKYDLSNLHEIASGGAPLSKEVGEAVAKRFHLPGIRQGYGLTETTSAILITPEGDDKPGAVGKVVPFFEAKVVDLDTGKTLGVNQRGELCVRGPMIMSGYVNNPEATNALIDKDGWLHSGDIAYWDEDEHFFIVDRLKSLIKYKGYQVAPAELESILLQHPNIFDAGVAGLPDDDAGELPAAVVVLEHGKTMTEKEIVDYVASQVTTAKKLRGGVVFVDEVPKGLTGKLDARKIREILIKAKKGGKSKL
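Purified P. pyralis luciferase, 10 nM final, with Km-level 10 uM D-luciferin and 10 uM ATP in 50 mM Tris acetate pH 7.5, 10 mM Mg acetate, 0.01% Tween-20, 0.05% BSA; 6-point qHTS titration about 60 µM downward; luminescence read.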
Rab9 promoter act = qHTS Assay for Rab9 Promoter Activators | Huh7 Rab9 promoter-luciferase reporter, luminescence, 24 h | Potency, µM (series often up to 9.22 µM), for inactives: at the top dose activation, negative = inhibition, hits mostly activators | 320,000 compounds, 2.8% hits | AID 485297, 2010; further: % of control where 0% means no effect; nearly all actives have a fitted effect of over 60% in size
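Huh7 cells stably carrying Rab9 promoter–luciferase reporter, plated 1500 cells/well, compound added after 2 h and incubated 24 h at 37 °C; luciferase luminescence then read after 10 min with detection reagent.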
* hit, by the source's call; u = inconclusive; x = no result shown; [ ] = dose if it differs, or a comment. Only some compounds are listed: those with a hit (about 7.5% of all), similar ones and a draw of the others. The call rests on the fitted dose curve; in most records, active means well fitted curve in the direction sought with a large enough effect; inconclusive means small, poorly fitted or top-dose-only effect, or another doubt; inactive means no such curve, though single readings can be large; an effect the other way counts as inactive or inconclusive. Potency means the concentration at half of the fitted maximal effect.

SMILES	ELG1 genotoxic	NPC1 promoter act	SMN2 splice up	FLuc counter	Rab9 promoter act
CC1(C)CN=C(N(Cc2ccccc2)C(=O)Nc2ccccc2)S1	u	u	-14%	15µM*	u
Cc1ccc(-c2ccc(/C=N/NC(=O)CN3CCCC3)o2)cc1Cl	1%	3%	-12%	-19%	3%
CCCOc1ncnc2c1[nH]c1ccc(OC)cc12	u	1.1µM*	x	2.4µM*	0.56µM*
COc1cc(NC(=O)c2cc3ccccc3cc2O)c(OC)cc1Cl	-6%	u	x	9.5µM*	-7%
Cc1ccc(-c2nsc3c(N4CCC(C(N)=O)CC4)ncnc23)cc1	u	1.6µM*	-16%	1.5µM*	2.8µM*
Cc1ccc(NC(=O)Cn2nnc(C(=O)NCCc3ccccc3)c2N)cc1C	x	x	x	-2%	x
CCCCN1C[C@H](O)[C@@H](O)[C@H](O)[C@H]1CO	3%	-2%	-30%	2%	1%
COc1cccc(-c2noc(-c3ccc(Cl)nc3)n2)c1	u	3.5µM*	u	u	u
Cc1ccc(N2C(=O)c3ccccc3NC2c2ccccc2O)cc1 (centres undefined)	u	2.5µM*	x	u	0.89µM*
CCN(CC)c1ccc(C=Nc2cccnc2Cl)c(O)c1	-1%	-6%	x	2.4µM*	-5%[1.84 µM]
COc1ccc(CCNC(=O)CSc2nc3cc(Cl)ccc3o2)cc1OC	-9%	0%	4%	-1%	-6%
O=C(Nc1ccccc1C(=O)O)c1ccc(NC(=O)C2CC2)cc1	-11%	1%	x	0%	0%
CCOC(=O)N1CCN(C(=O)c2ccc(NS(C)(=O)=O)cc2)CC1	-5%	-2%	-14%	6%	-2%
Fc1ccc(-c2csc(N3CCSCC3)n2)cc1	0%	6%	-11%	17µM*	21%
O=S(=O)(O)c1ccc(N2N=C(c3ccccc3)CC2c2ccccc2)cc1 (centres undefined)	0%	-2%	6%	u	16%
CC(NC(=O)c1ccco1)c1nc(-c2ccc(C(C)(C)C)cc2)no1 (centres undefined)	-1%	8%	x	17µM*	0%
CCCN(CC(=O)Nc1ccccc1OC)C(=O)c1ccc(S(=O)(=O)Nc2ccccc2)cc1	-17%	4%	x	2%	-7%
CCOC(=O)c1csc(NC(=O)c2cc3ccccc3o2)n1	u	u	x	3.4µM*	u
CN(C)S(=O)(=O)c1ccc2nc(NC(=O)c3cccnc3)sc2c1	x	x	14µM*	3.8µM*	x
O=[N+]([O-])c1cccn2cc(-c3ccc(Br)cc3)nc12	u	u	x	u	2.8µM*
O=C(CCCC(=O)OCC1CCCO1)OCC1CCCO1 (centres undefined)	-4%	-2%	x	6%	-1%
CCc1ccc(C(=O)NC(CCSC)C(=O)O)cc1 (centres undefined)	1%	-5%	7%	u	-8%
Cc1ccc(-n2c(C)cc(C(=O)OCC(=O)N(CC(C)C)C3CCS(=O)(=O)C3)c2C)cc1 (centres undefined)	1%	2%	17%	1%	1%
CCOC(=O)c1ccc2ncc(C(=O)OCC)c(NCCCN3CCOCC3)c2c1	-1%	-3%	8%	1%	1%
COc1ccc(-n2ncc3c(N(C)C4CCCCC4)ncnc32)cc1	u	-16%	x	0.17µM*	-10%
SMILES	ELG1 genotoxic	NPC1 promoter act	SMN2 splice up	FLuc counter	Rab9 promoter act
COc1ccc2cc(C#N)c(SCC(=O)Nc3nonc3C)nc2c1	-4%	-3%	x	0%	1%
CCc1cc(C(=O)N2CCN(c3ccccc3)CC2)no1	x	x	0%	-14%	x
Cc1ccc(OCC(=O)c2cc(C)n(C3CC3)c2C)c([N+](=O)[O-])n1	12%	14%	-8%	-18%	2%
O=C(NC1CCCCC1)c1ccc(N2CCCC2=O)cc1	u	u	u	u	28%
COCCNC(=O)C(c1ccncc1)N(Cc1ccccc1)C(=O)Cn1nnc2ccccc21 (centres undefined)	0%	u	13µM*	u	u
CCC(=O)NC(=S)Nc1ccc(-c2nc3ccc(C)cc3s2)cc1	u	0.79µM*	x	17µM*	0.45µM*
C=CCn1c(SCC(=O)NCCc2ccccc2)nc2c([nH]c3ccccc32)c1=O	u	-2%	x	5%	5%
CCOc1ccc2[nH]c(C(=O)N/N=C/c3cc(OC)c(OC)c(OC)c3)cc2c1	-11%	18%	x	4.8µM*	8%
O=C(Nc1nccs1)c1cncc(Br)c1	7%	u	11µM*	u	4µM*
Cc1c(C(=O)NCc2ccco2)oc2ccc(S(=O)(=O)N3CCC4(CC3)OCCO4)cc12	-7%	-5%	-14%	-2%	-5%
CC(C)Oc1cccc(C(=O)NC2=NCCS2)c1	-17%	3.2µM*	5µM*	19µM*	4µM*
CC(C)c1ccc(OCC(=O)N2CCCCCC2)c(Br)c1	u	u	25%	21µM*	2.8µM*
CC(=O)OCCCN1c2ccccc2Nc2nnc(-c3ccccc3)cc21	u	1.8µM*	14µM*	2.4µM*	1.6µM*
Cc1cccn2cc(CNC(=O)c3ccc(Br)o3)nc12	0%	-3%	x	3%	7%
Cc1cc(C)c2nc(N3CCCC(C(=O)NCCN4CCOCC4)C3)sc2c1 (centres undefined)	u	u	16µM*	13µM*	9%
Cc1nn(Cc2c(F)c(F)c(F)c(F)c2F)c(C)c1NC(=O)c1nn(C)cc1[N+](=O)[O-]	0%	-2%	-10%	3%	-4%
Cn1cnnc1SCC(=O)Nc1cccc(C(=O)O)c1	0%	4%	10%	3%	0%
O=C(Nc1ccon1)c1ccc(N2CCCCC2)c([N+](=O)[O-])c1	16%	2.8µM*	14µM*	12µM*	2µM*
CCC(C)N(NC(C)=O)c1nc(Cl)nc(NC(C)C)n1 (centres undefined)	1%	2%	3%	1%	-3%
COC(=O)c1cccc(NC(=O)c2cc3sccc3n2C)c1	u	1.3µM*	11µM*	15µM*	1.8µM*
COc1ccc(OC)c(/C=N/NC(=O)Cc2nc3ccccc3[nH]2)c1	2%	1%	18%	-2%	11%
CC1CCCCN1C(=O)C1CC(c2ccc(F)cc2)=NO1 (centres undefined)	18%	u	x	21µM*	2µM*
CN1CCc2c(sc(/N=C/c3cc(Cl)ccc3O)c2C#N)C1	16µM*	18%	x	2.4µM*	u
COc1cccc(/C=C2\SC(=O)N(CC(=O)NC3CCS(=O)(=O)C3)C2=O)c1 (centres undefined)	6%	-14%	x	17µM*	0%
c1ccc(-c2nnn(CCN3CCCCC3)n2)cc1	x	x	-11%[9.22 µM]	x	x
SMILES	ELG1 genotoxic	NPC1 promoter act	SMN2 splice up	FLuc counter	Rab9 promoter act
O=C(NCc1ccccn1)Nc1cccc(Cl)c1	u	1%	3%	19µM*	15%
Cc1cccc(NC(=O)c2c(O)c3ccccc3n(C)c2=O)c1	u	2.8µM*	x	u	2µM*
O=C(Nc1ccc(-c2nc3cc(Cl)ccc3o2)cc1)C1CCCO1 (centres undefined)	18µM*	0.79µM*	2.8µM*	1.2µM*	0.5µM*
Cc1ccccc1C(=O)Nc1ccccc1	u	20%	x	u	29%
Cc1ccc(C)c(OCc2cc(C(=O)N3CCN(C(=O)c4ccco4)CC3)no2)c1	u	3.2µM*	x	19µM*	4.5µM*
O=C(NCc1ccccn1)Nc1cccc(NC(=O)NCc2ccccn2)c1	u	-4%	u	u	2%
